# Measurements from PubChem BioAssay AID624311 (Broad Institute, 2012).
# Activity calls are given as the source filed them.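 How the source made its calls: active means fluorescence dropping 30% or more below neutral controls, activity change at or below -30%; inactive means the rest.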
# Target: Protein disulfide-isomerase (Homo sapiens) (UniProt P07237)
# Assay: PDI-driven insulin aggregation, ProteoStat dye readout – biochemical, fluorescence, dry powder samples, orthogonal assay for PDI inhibitor project, confirmation (AID 624311)
# Details: Recombinant PDI insulin reduction; series mostly up to 18 µM
# Chain of Protein disulfide-isomerase (Homo sapiens) (P07237 whole entry, looked up): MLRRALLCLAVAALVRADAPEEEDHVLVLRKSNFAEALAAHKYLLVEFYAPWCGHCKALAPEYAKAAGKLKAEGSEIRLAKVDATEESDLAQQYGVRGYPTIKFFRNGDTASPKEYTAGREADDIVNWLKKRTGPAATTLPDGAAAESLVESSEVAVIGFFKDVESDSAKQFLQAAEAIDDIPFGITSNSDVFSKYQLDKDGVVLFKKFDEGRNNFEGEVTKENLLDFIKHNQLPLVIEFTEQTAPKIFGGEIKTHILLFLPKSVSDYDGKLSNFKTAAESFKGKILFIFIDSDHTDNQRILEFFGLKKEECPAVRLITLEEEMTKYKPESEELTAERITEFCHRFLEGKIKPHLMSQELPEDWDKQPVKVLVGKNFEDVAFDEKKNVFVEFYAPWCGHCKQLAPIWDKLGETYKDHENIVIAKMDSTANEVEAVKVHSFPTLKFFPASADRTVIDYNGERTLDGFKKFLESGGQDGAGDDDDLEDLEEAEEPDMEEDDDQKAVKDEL
smiles,measurement,value
C[C@H]1CN([C@@H](C)CO)C(=O)c2cccc(NS(C)(=O)=O)c2O[C@H]1CN(C)Cc1ccc(Oc2ccccc2)cc1,outcome,inactive
